In ChEMBL document CHEMBL3988442, “University of Dundee, Small-Polar-MMV Screening Library” (2021) one finds Percent Effect data, which are given here for 19 compounds.

The assay concerns the target T1, Arginase-2, mitochondrial (Homo sapiens) (UniProt P78540).
T1 sequence (whole entry): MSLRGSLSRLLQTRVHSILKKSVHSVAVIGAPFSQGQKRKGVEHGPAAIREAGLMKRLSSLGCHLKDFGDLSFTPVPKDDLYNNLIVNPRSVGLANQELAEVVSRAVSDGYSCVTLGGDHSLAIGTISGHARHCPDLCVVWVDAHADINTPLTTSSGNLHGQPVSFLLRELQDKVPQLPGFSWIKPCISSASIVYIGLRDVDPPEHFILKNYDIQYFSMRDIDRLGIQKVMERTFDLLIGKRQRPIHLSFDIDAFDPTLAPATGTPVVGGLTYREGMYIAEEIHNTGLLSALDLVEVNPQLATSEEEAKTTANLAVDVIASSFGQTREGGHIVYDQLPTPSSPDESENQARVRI
Put plainly: in vitro enzyme assay to detect the production of urea directly proportional to the activity of Arginase II. In kind it is functional. More on the design: scale not given: in the data most compounds retested in dose-response had high values. The following applies: 33.3 µM.
Consider `CCN(CC)C(=O)c1ccn(COc2cc(C)cc(C)c2)n1`, for which the Percent Effect is -5.81%. In the case of `Cc1cc(C(=O)N2C[C@@H]3COC[C@]3(c3nnc(C4CC4)o3)C2)on1` it was -46.4%; in that of `COC(=O)c1ccc(N2CCN(CCN3CCOCC3)C(C)C2)cc1` (centres undefined), -1.8%.

For the compound `Cc1ccc(N2CCCC(NCc3cscn3)C2)nn1` (centres undefined), the Percent Effect came out at 18.4%.

Consider `Cc1noc2ncc(C(=O)N(CC3CCOC3)C3CC3)cc12` (centres undefined), for which the Percent Effect was found to be 3.45%.

With `Cc1cnn(CC2CCCN2c2nn3cc(C)nc3s2)c1` (centres undefined), the Percent Effect is -1.07%.

For the compound `CCC(NC(=O)C1CCN(S(C)(=O)=O)CC1)c1ccc(OC)c(C)c1` (centres undefined), the Percent Effect was -4.14%. The result for `CNC(=O)[C@@]12CCC3(CCN(S(C)(=O)=O)CC3)[C@@H]1CN(S(C)(=O)=O)C2` reads 0.248%; that for `Cc1ccc(C(=O)N2CCN(CCCSCC#N)CC2)o1`, -2.4%; that for `CC(=O)N(Cc1ncc(C)o1)C1CCN(CCNC2CCCCC2)C1` (centres undefined), 0.744%.

Consider `Cc1cnc(CN(C)CC2CCCN2c2cccnn2)cn1` (centres undefined), for which the Percent Effect was -5.26%. The result for `Cc1cnn(CC2CCCN2C(=O)c2cnc3n[nH]c(C)c3c2)c1` (centres undefined) reads 0.645%; that for `CC(=O)c1cccc(S(=O)(=O)N2CSCC2C(=O)NCC(F)(F)F)c1` (centres undefined), -7.1%; that for `CCCN(Cc1ccccc1)Cn1nc(C)c2c(C)onc2c1=O`, -4.81%. In the case of `CN1CCCC(Cc2ccnc3ccncc23)CC1` (centres undefined) it was -2.09%; in that of `N#Cc1ccccc1CN1C[C@@H]2CC[C@H](C1)N(Cc1cscn1)C2=O`, -1.91%.

For `CSc1ncc(C(=O)N2C[C@H]3CC[C@@H]2CN(Cc2ccccc2)C3)cn1`, the Percent Effect amounted to 2.27%. For the compound `N#CCSCCCN1CCCN(C(=O)c2ccccc2)CC1`, the Percent Effect turned out to be 3.19%.

For `Cc1nn(C)c(N2CCOCC2)c1CNC(C)c1ccco1` (centres undefined), the Percent Effect was 2.21%.
